Records with an inconclusive call do not appear. Activity calls are given as the source filed them. The call rests on the fitted dose curve; in most records, active means well fitted inhibition curve with a large enough effect; inconclusive means small, poorly fitted or top-dose-only effect; inactive means no such curve, though single readings can be large or run the other way. Where a SMILES comes first, the peptide text is derived from it. The star is where a group is joined. AFC = O=c1cc(C(F)(F)F)c2ccc(N*)cc2o1
test system: Zika virus NS2B-NS3 protease (unlinked complex); test: Primary screen GU Rhodamine qHTS for Zika virus inhibitors: Unlinked NS2B-NS3 protease assay (AID 1347159); settings: Recombinant ZIKV NS2B-NS3 protease, Rhodamine110 substrate fluorescence; series mostly up to 107 µM; activity change, negative = inhibition: at the top concentration; further: nearly all actives have a fitted effect of over 60% in size
Method in brief: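 Enzyme 25 nM in Tris-HCl pH 8.0 + 0.01% Tween 20; compounds up to 114 microM, 15 min RT dark; + Rhod110 substrate 1.5 microM; read t0 and 15 min; delta fluorescence → % inhibition → 4-parameter Hill fit.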
On the % scale 0 is the no-effect control and ±100 the full control effect.

Structure (SMILES)	activity change, negative = inhibition
CC1CCC2C(C)(C)C(O)CCC2(C)C12Cc1c(O)cc3c(c1O2)CN(C(CCC(N)=O)C(=O)O)C3=O (stereo not given)	-11.6% [at 57.1 µM] (inactive)
O=C(O)c1n[nH]c2c1C[C@H]1C[C@@H]21	27.7% (inactive)
NC(Cc1c[nH]c2ccccc12)C(=O)NC(CCC(=O)O)C(=O)O (stereo not given)	21.6% (inactive)
COC(=O)C1=CO[C@@H](O[C@@H]2O[C@H](CO)[C@@H](O)[C@H](O)[C@H]2O)[C@@H]2[C@@H](C)[C@@H](O)C[C@H]12	41.5% (inactive)
CO[C@@]12CC3[C@@H]([C@@H](O)[C@@H](OC(C)=O)C4[C@](C)(COC(C)=O)CCC[C@]34C)[C@@H](C)C1=CC(=O)O2 (stereo not given in full)	22% [at 57.1 µM] (inactive)
COc1cc(NC(=O)c2ccccn2)ccc1Cl	-9.14% (inactive)
COc1c(C)c(OCC=C(C)C)cc2c1C(=O)NC2=O	-16.8% (inactive)
C/C(=C\CCC(C)(O)c1ccc(C)cc1)C(=O)O (stereo not given)	-7.33% (inactive)

test system: Zika virus NS2B-NS3 protease (linked construct); test: Primary screen NINDS Rhodamine qHTS for Zika virus inhibitors (AID 1347160); settings: purified NS2B-NS3 protease, Rhodamine110 substrate fluorescence; series mostly up to 57.1 µM; activity change, negative = inhibition: at the top concentration; further: nearly all actives have a fitted effect of over 55% in size; further: potency means the concentration at half of the fitted maximal effect
Method in brief: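 Enzyme (25 nM, linked NS2B-NS3) was preincubated 15 min with compound in 10 mM Tris-HCl pH 8.0, 0.01% Tween 20. Rhodamine110 substrate (1.5 microM) was then added and fluorescence read at start and after 15 min.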

Structure (SMILES)	activity change, negative = inhibition	outcome	Potency
O=C(O[C@H]1[C@@H]2C=CO[C@@H](O[C@@H]3O[C@H](CO)[C@@H](O)[C@H](O)[C@H]3O)[C@@H]2[C@@]2(CO)O[C@@H]12)c1ccc(O)c(O)c1	-15.3% [at 33.1 µM] (inactive)	–	–
CCC(=O)O[C@]1(C(=O)CCl)[C@@H](C)C[C@H]2[C@@H]3C[C@H](F)C4=CC(=O)C=C[C@]4(C)[C@@]3(F)[C@@H](O)C[C@@]21C	14.8% (inactive)	–	–
C[C@@H]1O[C@@H](O[C@H]2[C@H](OC(=O)C34CCC(C)(C)CC3C3=CCC5C6(C)CC(O)C(O[C@@H]7O[C@H](CO)[C@@H](O)[C@H](O)[C@H]7O)C(C)(C(=O)O)C6CCC5(C)C3(CO)CC4)O[C@H](C)[C@H](O)[C@@H]2O)[C@H](O)[C@H](O)[C@H]1O[C@@H]1OC[C@@H](O)[C@H](O)[C@H]1O (stereo not given in full)	16.8% [at 15.1 µM] (inactive)	–	–
Cc1cn2c(N)c(Cl)cc(C(=O)NCC3CCN(CC(C)C)CC3)c2n1	-0.447% (inactive)	–	–
CC(C)c1nc(N(C)S(C)(=O)=O)nc(-c2ccc(F)cc2)c1/C=C/[C@@H](O)C[C@@H](O)CC(=O)O	218% (inactive)	–	–
Cc1[nH]cnc1C1CCN(c2nc3cccc4c3n2CCC4=O)CC1	–	inactive	–
C[C@@H]1O[C@@H](O[C@@H]2[C@@H](O)[C@H](O[C@@H]3[C@@H](O)[C@@H](O)[C@H](O[C@H]4[C@H](OC(=O)[C@]56CCC(C)(C)C[C@H]5C5=CCC7[C@@]8(C)C[C@H](O)[C@H](O[C@@H]9O[C@H](C(=O)O)[C@@H](O)[C@H](O)[C@H]9O)[C@@](C)(CO)C8[C@H](O)C[C@@]7(C)[C@]5(C)CC6)OC[C@H](O)[C@@H]4O)O[C@H]3C)OC[C@H]2O)[C@H](O)[C@H](O)[C@H]1O (stereo not given in full)	–	inactive [at 10.7 µM]	–
O=C(NN1CCCCC1)c1nn(-c2ccc(Cl)cc2Cl)c(-c2ccc(C#Cc3ccc(C(F)(F)F)cc3)s2)c1CNS(=O)(=O)N1CCCC1	10.4% (inactive)	–	–
O=C(c1ccccn1)c1cnn2c(-c3ccncc3)ccnc12	3.93% (inactive)	–	–
CC(=O)N[C@@H](CC(C)C)C(=O)N[C@@H](CCC(=O)O)C(=O)N[C@@H](CCC(=O)O)C(=O)N[C@@H](CC(=O)O)C(=O)Nc1ccc2c(C(F)(F)F)cc(=O)oc2c1 (Ac-LEED-{AFC})	-6.88% (inactive)	–	–
Cc1cccc(-c2[nH]c(CNc3ccccc3F)nc2-c2ccc3ncnn3c2)n1	9.69% (inactive)	–	–
O=C(O)[C@H]1CCCC[C@H]1C(=O)N1CCc2ccccc2[C@H]1CN1C(=O)c2ccccc2C1=O	10.2% (inactive)	–	–
CC1(C)CC[C@]2(C(=O)O)CC[C@]3(C)C(=CCC4[C@@]5(C)CC[C@H](O[C@@H]6O[C@H](C(=O)O)[C@@H](O)[C@H](O)[C@H]6O)C(C)(CO)C5CC[C@]43C)C2C1 (stereo not given in full)	-16.5% [at 15.1 µM] (inactive)	–	–
CC(=O)O[C@H](C[C@@H](C)[C@H]1C(=O)[C@H](O)[C@@]2(C)[C@@H]3CCC4C(C)(C)[C@@H](O[C@@H]5OC[C@H](O)[C@H](O)[C@H]5O)CC[C@@]45C[C@@]35CC[C@]12C)[C@@H]1OC1(C)C (stereo not given in full)	-5.08% [at 15.1 µM] (inactive)	–	–
C=C[C@](C)(CC/C=C(\C)C(=O)O)O[C@@H]1OC[C@H](O)[C@H](O)[C@H]1O	–	–	12.6 µM (active)
CC1=CC[C@]2(C(=O)O[C@@H]3O[C@H](CO[C@@H]4O[C@H](CO)[C@@H](O[C@@H]5O[C@@H](C)[C@H](O)[C@@H](O)[C@H]5O)[C@H](O)[C@H]4O)[C@@H](O)[C@H](O)[C@H]3O)CC[C@]3(C)C(CCC4[C@@]5(C)C[C@@H](O)[C@H](O)[C@@](C)(CO)C5CC[C@]43C)C2C1C (stereo not given in full)	6.79% [at 15.1 µM] (inactive)	–	–
O=C1NCc2nc3ccccc3c(=O)n2C1Cc1c[nH]c2ccccc12 (stereo not given)	-5.13% [at 33.1 µM] (inactive)	–	–
